Laboratory results: PubChem BioAssay
Calls of active or inactive are those of the source.

What was measured:
[1] = system: XIP peptide (Xip251-270) binding; experiment: XIP fragment 251-270 binding compounds – biochemical, small-molecule microarray, fluorescence 635/667 nm, 0.1 µg/mL protein, primary screen (AID 1182); settings: fluorescent protein binding, 635 nm, higher = more signal, called active from +8 up or from −8 down
XIP peptide (Xip251-270) = experiment: compounds binding XIP fragment 251-270 – biochemical, small-molecule microarray, fluorescence 635/667 nm, 0.5 µg/mL protein, primary screen (AID 1183); settings: fluorescence 635 nm, higher = more signal
[2] = blood-stage malaria parasite viability loss – strain 3D7, DAPI fluorescence, 100 nL, primary screen (AID 1184);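 note: parasites grown inside human red blood cells in medium with human serum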; settings: P. falciparum 3D7 growth, 3 d, higher = more signal
[3] = target: Homeobox protein Hox-A13 (Mus musculus) (UniProt Q62424); experiment: disruptors of Hoxa13 oligonucleotide interaction – biochemical, fluorescence polarization, labeled oligonucleotide, primary screen (AID 1185); settings: Hoxa13:DNA binding, 15 min, higher = more signal, called active from +8 up or from −8 down
Chain of Homeobox protein Hox-A13 (Mus musculus) (Q62424 whole entry, looked up): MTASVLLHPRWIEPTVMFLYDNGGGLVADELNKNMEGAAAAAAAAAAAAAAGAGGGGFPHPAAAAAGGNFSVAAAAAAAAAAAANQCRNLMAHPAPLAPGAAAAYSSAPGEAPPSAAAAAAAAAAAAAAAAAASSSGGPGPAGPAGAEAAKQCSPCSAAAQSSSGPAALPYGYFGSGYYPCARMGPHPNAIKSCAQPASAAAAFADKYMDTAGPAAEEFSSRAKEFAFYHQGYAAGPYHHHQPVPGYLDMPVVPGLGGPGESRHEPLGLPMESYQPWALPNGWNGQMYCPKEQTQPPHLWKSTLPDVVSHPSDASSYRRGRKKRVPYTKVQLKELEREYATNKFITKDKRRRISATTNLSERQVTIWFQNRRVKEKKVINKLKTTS

SMILES	composite z-score [1]	composite z-score (XIP peptide (Xip251-270))	z-score [2]	z-score [3]
CCOC(=O)[C@H](CC(C)C)NC(=O)CCC1CC(OC(=O)NCCc2ccc(F)cc2)CC2(CCCC(COC(=O)NCCOC)O2)O1 (some centres not stated)	0.0029 (inactive)	0.39	-1.9	-6.12 (inactive)
COC(=O)[C@H](C)NC(=O)CCC1CC(OC(=O)NCc2cccc3ccccc23)CC2(CCCC(COC(=O)NCc3ccccc3)O2)O1 (some centres not stated)	0.0457 (inactive)	0.461	-2.02	-1.39 (inactive)
CCOC(=O)CCN1C(=O)[C@H]2[C@H]3[C@H](O)[C@H](O)CC(=NOCC=C(C)CCC=C(C)C)[C@@H]3CC[C@H]2C1=O	0.257 (inactive)	0.613	0.664	-1.21 (inactive)
COc1ccc(O[C@H]2C=C[C@@H](c3ccccc3)O[C@@H]2COC(=O)NCc2cccc3ccccc23)cc1	-0.318 (inactive)	0.143	-0.806	1.25 (inactive)
CO[C@H]1COC(=O)CC=C[C@@H](C)COC(=O)[C@H]2CCCN2C(=O)CC=C[C@H]1C	0.0735 (inactive)	0.286	0.655	-0.292 (inactive)
CC(CCC(=O)OC[C@H]1O[C@H](C#Cc2ccccc2)C=C[C@@H]1Oc1ccc(C)cc1)=NOC(C)CN1CCCCc2nc(C)c(C)cc21 (some centres not stated)	-0.185 (inactive)	0.0787	-2.06	-2.02 (inactive)
CO[C@@H]1C=CCC(=O)N[C@@H](C)C(=O)OC[C@@H](OC)[C@H](C)C=CCC(=O)OC[C@H]1C	0.551 (inactive)	0.744	-0.523	-0.0745 (inactive)
CC(C)=CCCC(C)=CCON=C1C[C@@H](O)[C@@H](O)[C@@H]2[C@@H]3C(=O)N(c4cccc(Oc5ccccc5)c4)C(=O)[C@@H]3CC[C@H]12	0.827 (inactive)	-0.256	0.395	-0.963 (inactive)
